# Source: the supplement of paper PMC4022240
# ± gives the standard deviation.
# T1: HaloTag-ATRX ADD domain (163-292)
# T1 chain: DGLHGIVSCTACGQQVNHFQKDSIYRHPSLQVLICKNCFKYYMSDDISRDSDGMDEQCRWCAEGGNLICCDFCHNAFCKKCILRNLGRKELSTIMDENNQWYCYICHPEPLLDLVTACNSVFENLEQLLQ
# Columns and labels:
# Test in all cases: peptide microarray binding signal (635 nm), min-max normalized on array (fraction of array maximum); higher = stronger binding
# Conditions in all cases: peptide region: H3 11-23
# [1] = biological target: T1, HaloTag-ATRX ADD domain (163-292)
# Summary of the method: (§1)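 Triplicate spots of histone 13-mer peptide–cellulose conjugates with a Cy3 tracer were printed on nitrocellulose and probed for 1 h at 4°C with biotin-labelled HaloTag reader fusions (10 nM to 1 μM) plus streptavidin-Alexa Fluor 647 or rabbit histone antibodies (1:10,000 to 1:2,000) plus anti-rabbit Alexa 647. An Axon GenePix 4000B read the 635 nm channel. Binding signal is the spot-triplicate mean intensity after min-max scaling within each library.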
# [2] = biological target: HaloTag-ING2 PHD (mouse Ing2 200-280)
# Summary of the method: as §1
# [3] = biological target: anti-H3K4me3 antibody ab8580
# Summary of the method: as §1
# [4] = biological target: anti-H3K9me3 antibody ab8898
# Summary of the method: as §1
# [5] = peptide modifications: H3K14me1 H3R17cit, binder concentration: 1:2,000 dilution
# [6] = peptide modifications: H3K14me1 H3R17cit, binder concentration: 1:10,000 dilution
# [7] = peptide modifications: H3K14me1 H3R17me2s, binder concentration: 1:2,000 dilution
# [8] = peptide modifications: H3K14me1 H3R17me2s, binder concentration: 1:10,000 dilution
# [9] = peptide modifications: H3K14me3, binder concentration: 1:2,000 dilution
# [10] = peptide modifications: H3K14me3, binder concentration: 1:10,000 dilution
# [11] = peptide modifications: H3K14me1 H3K18me1, binder concentration: 1:2,000 dilution
# [12] = peptide modifications: H3K14me1 H3K18me1, binder concentration: 1:10,000 dilution
# [13] = peptide modifications: H3K14me2 H3K18me2, binder concentration: 1:2,000 dilution
# [14] = peptide modifications: H3K14me2 H3K18me2, binder concentration: 1:10,000 dilution
# [15] = peptide modifications: H3K14me2, binder concentration: 1:2,000 dilution
# [16] = peptide modifications: H3K14me2, binder concentration: 1:10,000 dilution
# [17] = peptide modifications: H3K14me1 H3K18me2, binder concentration: 1:2,000 dilution
# [18] = peptide modifications: H3K14me1 H3K18me2, binder concentration: 1:10,000 dilution
# [19] = peptide modifications: H3K14me1 H3R17me2a, binder concentration: 1:2,000 dilution
# [20] = peptide modifications: H3K14me1 H3R17me2a, binder concentration: 1:10,000 dilution
# [21] = peptide modifications: H3K14me1 H3R17me1, binder concentration: 1:2,000 dilution
# [22] = peptide modifications: H3K14me1 H3R17me1, binder concentration: 1:10,000 dilution
# [23] = peptide modifications: H3K14me2 H3K18me1, binder concentration: 1:2,000 dilution
# [24] = peptide modifications: H3K14me2 H3K18me1, binder concentration: 1:10,000 dilution
binder,measurement,setting,value
TGGKAPRKQLATK [H3 11-23 T G G Kme A P Rcit K Q L A T K],peptide microarray binding signal,"[1]; peptide modifications: H3K14me1 H3R17cit, binder concentration: 50 nM",0.00351 ± 0.00027
same,peptide microarray binding signal,"[1]; peptide modifications: H3K14me1 H3R17cit, binder concentration: 500 nM",0.0134 ± 0.00059
same,peptide microarray binding signal,"[2]; peptide modifications: H3K14me1 H3R17cit, binder concentration: 10 nM",0.0121 ± 0.0023
same,peptide microarray binding signal,"[2]; peptide modifications: H3K14me1 H3R17cit, binder concentration: 100 nM",0.0268 ± 0.0021
same,peptide microarray binding signal,[3]; [5],0.00151 ± 0.00025
same,peptide microarray binding signal,[3]; [6],0.00223 ± 0.00013
same,peptide microarray binding signal,[4]; [5],0.00267 ± 0.00024
same,peptide microarray binding signal,[4]; [6],0.00271 ± 0.00023
TGGKAPRKQLATK [H3 11-23 T G G Kme A P Rme2s K Q L A T K],peptide microarray binding signal,"[1]; peptide modifications: H3K14me1 H3R17me2s, binder concentration: 50 nM",0.00793 ± 0.00067
same,peptide microarray binding signal,"[1]; peptide modifications: H3K14me1 H3R17me2s, binder concentration: 500 nM",0.0311 ± 0.0068
same,peptide microarray binding signal,"[2]; peptide modifications: H3K14me1 H3R17me2s, binder concentration: 10 nM",0.0249 ± 0.0026
same,peptide microarray binding signal,"[2]; peptide modifications: H3K14me1 H3R17me2s, binder concentration: 100 nM",0.0474 ± 0.0059
same,peptide microarray binding signal,[3]; [7],0.00508 ± 0.0026
same,peptide microarray binding signal,[3]; [8],0.0135 ± 0.0052
same,peptide microarray binding signal,[4]; [7],0.0103 ± 0.0018
same,peptide microarray binding signal,[4]; [8],0.00709 ± 0.00074
TGGKAPRKQLATK [H3 11-23 T G G Kme3 A P R K Q L A T K],peptide microarray binding signal,"[1]; peptide modifications: H3K14me3, binder concentration: 50 nM",0.00567 ± 0.0004
same,peptide microarray binding signal,"[1]; peptide modifications: H3K14me3, binder concentration: 500 nM",0.017 ± 0.0053
same,peptide microarray binding signal,"[2]; peptide modifications: H3K14me3, binder concentration: 10 nM",0.0115 ± 0.0029
same,peptide microarray binding signal,"[2]; peptide modifications: H3K14me3, binder concentration: 100 nM",0.0106 ± 0.0035
same,peptide microarray binding signal,[3]; [9],0.0134 ± 0.0088
same,peptide microarray binding signal,[3]; [10],0.0221 ± 0.0092
same,peptide microarray binding signal,[4]; [9],0.062 ± 0.022
same,peptide microarray binding signal,[4]; [10],0.0336 ± 0.0081
TGGKAPRKQLATK [H3 11-23 T G G Kme A P R Kme Q L A T K],peptide microarray binding signal,"[1]; peptide modifications: H3K14me1 H3K18me1, binder concentration: 50 nM",0.00561 ± 0.00015
same,peptide microarray binding signal,"[1]; peptide modifications: H3K14me1 H3K18me1, binder concentration: 500 nM",0.00886 ± 0.00086
same,peptide microarray binding signal,"[2]; peptide modifications: H3K14me1 H3K18me1, binder concentration: 10 nM",0.0118 ± 0.0022
same,peptide microarray binding signal,"[2]; peptide modifications: H3K14me1 H3K18me1, binder concentration: 100 nM",0.0213 ± 0.0055
same,peptide microarray binding signal,[3]; [11],0.00619 ± 0.0022
same,peptide microarray binding signal,[3]; [12],0.00611 ± 0.00051
same,peptide microarray binding signal,[4]; [11],0.00311 ± 0.00053
same,peptide microarray binding signal,[4]; [12],0.00213 ± 5.2e-05
TGGKAPRKQLATK [H3 11-23 T G G Kme2 A P R Kme2 Q L A T K],peptide microarray binding signal,"[1]; peptide modifications: H3K14me2 H3K18me2, binder concentration: 50 nM",0.00868 ± 0.00041
same,peptide microarray binding signal,"[1]; peptide modifications: H3K14me2 H3K18me2, binder concentration: 500 nM",0.0137 ± 0.0018
same,peptide microarray binding signal,"[2]; peptide modifications: H3K14me2 H3K18me2, binder concentration: 10 nM",0.00555 ± 0.00016
same,peptide microarray binding signal,"[2]; peptide modifications: H3K14me2 H3K18me2, binder concentration: 100 nM",0.0111 ± 0.00051
same,peptide microarray binding signal,[3]; [13],0.0136 ± 0.0033
same,peptide microarray binding signal,[3]; [14],0.0097 ± 0.0018
same,peptide microarray binding signal,[4]; [13],0.00616 ± 0.00078
same,peptide microarray binding signal,[4]; [14],0.00536 ± 0.00032
TGGKAPRKQLATK [H3 11-23 T G G Kme2 A P R K Q L A T K],peptide microarray binding signal,"[1]; peptide modifications: H3K14me2, binder concentration: 50 nM",0.00614 ± 7.5e-05
same,peptide microarray binding signal,"[1]; peptide modifications: H3K14me2, binder concentration: 500 nM",0.0148 ± 0.0014
same,peptide microarray binding signal,"[2]; peptide modifications: H3K14me2, binder concentration: 10 nM",0.00806 ± 0.00059
same,peptide microarray binding signal,"[2]; peptide modifications: H3K14me2, binder concentration: 100 nM",0.00928 ± 0.002
same,peptide microarray binding signal,[3]; [15],0.00381 ± 0.00026
same,peptide microarray binding signal,[3]; [16],0.00331 ± 0.00013
same,peptide microarray binding signal,[4]; [15],0.00619 ± 0.00091
same,peptide microarray binding signal,[4]; [16],0.00548 ± 0.0005
TGGKAPRKQLATK [H3 11-23 T G G Kme A P R Kme2 Q L A T K],peptide microarray binding signal,"[1]; peptide modifications: H3K14me1 H3K18me2, binder concentration: 50 nM",0.009 ± 0.00035
same,peptide microarray binding signal,"[1]; peptide modifications: H3K14me1 H3K18me2, binder concentration: 500 nM",0.018 ± 0.00081
same,peptide microarray binding signal,"[2]; peptide modifications: H3K14me1 H3K18me2, binder concentration: 10 nM",0.00913 ± 0.00044
same,peptide microarray binding signal,"[2]; peptide modifications: H3K14me1 H3K18me2, binder concentration: 100 nM",0.0241 ± 0.008
same,peptide microarray binding signal,[3]; [17],0.0068 ± 0.0002
same,peptide microarray binding signal,[3]; [18],0.00588 ± 0.00018
same,peptide microarray binding signal,[4]; [17],0.00371 ± 0.00042
same,peptide microarray binding signal,[4]; [18],0.00271 ± 4.1e-05
TGGKAPRKQLATK [H3 11-23 T G G Kme A P Rme2a K Q L A T K],peptide microarray binding signal,"[1]; peptide modifications: H3K14me1 H3R17me2a, binder concentration: 50 nM",0.00643 ± 0.00034
same,peptide microarray binding signal,"[1]; peptide modifications: H3K14me1 H3R17me2a, binder concentration: 500 nM",0.0164 ± 0.0061
same,peptide microarray binding signal,"[2]; peptide modifications: H3K14me1 H3R17me2a, binder concentration: 10 nM",0.00633 ± 0.00014
same,peptide microarray binding signal,"[2]; peptide modifications: H3K14me1 H3R17me2a, binder concentration: 100 nM",0.0122 ± 0.0012
same,peptide microarray binding signal,[3]; [19],0.00328 ± 0.0014
same,peptide microarray binding signal,[3]; [20],0.00896 ± 0.0044
same,peptide microarray binding signal,[4]; [19],0.00393 ± 0.00055
same,peptide microarray binding signal,[4]; [20],0.00398 ± 0.00069
TGGKAPRKQLATK [H3 11-23 T G G Kme A P Rme K Q L A T K],peptide microarray binding signal,"[1]; peptide modifications: H3K14me1 H3R17me1, binder concentration: 50 nM",0.0069 ± 0.00032
same,peptide microarray binding signal,"[1]; peptide modifications: H3K14me1 H3R17me1, binder concentration: 500 nM",0.0148 ± 0.001
same,peptide microarray binding signal,"[2]; peptide modifications: H3K14me1 H3R17me1, binder concentration: 10 nM",0.00674 ± 0.00033
same,peptide microarray binding signal,"[2]; peptide modifications: H3K14me1 H3R17me1, binder concentration: 100 nM",0.0121 ± 0.00053
same,peptide microarray binding signal,[3]; [21],0.00587 ± 0.0018
same,peptide microarray binding signal,[3]; [22],0.0114 ± 0.0068
same,peptide microarray binding signal,[4]; [21],0.0084 ± 0.0022
same,peptide microarray binding signal,[4]; [22],0.00427 ± 0.0008
TGGKAPRKQLATK [H3 11-23 T G G Kme2 A P R Kme Q L A T K],peptide microarray binding signal,"[1]; peptide modifications: H3K14me2 H3K18me1, binder concentration: 50 nM",0.00752 ± 0.0013
same,peptide microarray binding signal,"[1]; peptide modifications: H3K14me2 H3K18me1, binder concentration: 500 nM",0.0129 ± 0.00084
same,peptide microarray binding signal,"[2]; peptide modifications: H3K14me2 H3K18me1, binder concentration: 10 nM",0.013 ± 0.0021
same,peptide microarray binding signal,"[2]; peptide modifications: H3K14me2 H3K18me1, binder concentration: 100 nM",0.0405 ± 0.012
same,peptide microarray binding signal,[3]; [23],0.0136 ± 0.0009
same,peptide microarray binding signal,[3]; [24],0.00964 ± 0.0012
same,peptide microarray binding signal,[4]; [23],0.00565 ± 0.00074
same,peptide microarray binding signal,[4]; [24],0.0045 ± 0.00053
